Reference: PMC11006913
Changes are numbered by the printed parent chain.

Key:
Experiment in all cases: PBM; 200 nM protein, PBS
Details in all cases: dsDNA, one strand shown
HESX1 [1] = target: HESX1 (Homo sapiens, UniProt Q9UBX0 95-180, R165K)
HESX1 [2] = target: HESX1 (Homo sapiens, UniProt Q9UBX0 95-180)
HESX1 [3] = target: HESX1 (Homo sapiens, UniProt Q9UBX0 95-180, P111T)
HOXB4 [4] = target: HOXB4 (Homo sapiens, UniProt P17483 148-234)
CRX [5] = target: CRX (Homo sapiens, UniProt O43186 26-111)
Sequence of CRX (Homo sapiens, UniProt O43186 26-111) (O43186 26-111): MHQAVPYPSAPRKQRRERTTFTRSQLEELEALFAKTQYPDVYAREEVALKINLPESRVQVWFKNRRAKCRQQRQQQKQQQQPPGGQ

PAX4 [6] = target: T1, PAX4 (Homo sapiens, UniProt O43316 9-242, R200K)
T1 sequence: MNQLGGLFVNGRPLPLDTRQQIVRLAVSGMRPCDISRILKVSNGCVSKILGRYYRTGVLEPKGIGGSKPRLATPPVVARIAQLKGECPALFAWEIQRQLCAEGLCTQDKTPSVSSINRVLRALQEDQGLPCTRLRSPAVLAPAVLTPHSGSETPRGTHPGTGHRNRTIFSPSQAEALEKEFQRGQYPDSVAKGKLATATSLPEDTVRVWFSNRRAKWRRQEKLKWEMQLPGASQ

PAX4 [7] = target: T2, PAX4 (Homo sapiens, UniProt O43316 9-242)
T2 sequence: T1 sequence with K192R

HOXB4 [8] = target: HOXB4 (Homo sapiens, UniProt P17483 148-234, V174I)
Sequence of HOXB4 (Homo sapiens, UniProt P17483 148-234, V174I) (P17483 148-234 V174I): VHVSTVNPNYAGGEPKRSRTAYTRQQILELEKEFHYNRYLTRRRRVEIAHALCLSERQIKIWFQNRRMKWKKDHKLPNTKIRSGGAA

NKX2-6 = target: T3, NKX2-6 (Homo sapiens, UniProt A6NCS4 118-204, R150C)
T3 sequence: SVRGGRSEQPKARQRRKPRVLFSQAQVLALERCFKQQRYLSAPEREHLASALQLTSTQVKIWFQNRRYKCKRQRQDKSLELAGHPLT

CRX [9] = target: CRX (Homo sapiens, UniProt O43186 26-111, E42D)
Sequence of CRX (Homo sapiens, UniProt O43186 26-111, E42D) (O43186 26-111 E42D): as the sequence (O43186 26-111) above, with E17D counted along it

PAX4 [10] = target: T4, PAX4 (Homo sapiens, UniProt O43316 9-242, R200Q)
T4 sequence: T1 sequence with K192Q

PAX4 [11] = target: T5, PAX4 (Homo sapiens, UniProt O43316 9-242, F177V)
T5 sequence: T1 sequence with F169V, K192R

PAX4 [12] = target: T6, PAX4 (Homo sapiens, UniProt O43316 9-242, F177Y)
T6 sequence: T1 sequence with F169Y, K192R

PAX4 [13] = target: T7, PAX4 (Homo sapiens, UniProt O43316 9-242, R227W)
T7 sequence: T1 sequence with K192R, R219W

CRX [14] = target: CRX (Homo sapiens, UniProt O43186 26-111, R41L)
Sequence of CRX (Homo sapiens, UniProt O43186 26-111, R41L) (O43186 26-111 R41L): as the sequence (O43186 26-111) above, with R16L counted along it

HESX1 [15] = target: HESX1 (Homo sapiens, UniProt Q9UBX0 95-180, F115L)
Sequence of HESX1 (Homo sapiens, UniProt Q9UBX0 95-180, F115L) (Q9UBX0 95-180 F115L): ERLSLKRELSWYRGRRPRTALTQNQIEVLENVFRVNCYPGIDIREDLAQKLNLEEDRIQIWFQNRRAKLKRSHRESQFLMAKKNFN

HOXA4 [16] = target: HOXA4 (Homo sapiens, UniProt Q00056 201-287, W262R)
Sequence of HOXA4 (Homo sapiens, UniProt Q00056 201-287, W262R) (Q00056 201-287 W262R): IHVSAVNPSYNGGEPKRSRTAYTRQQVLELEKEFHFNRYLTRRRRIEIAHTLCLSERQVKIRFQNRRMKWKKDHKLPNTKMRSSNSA

HOXA2 [17] = target: HOXA2 (Homo sapiens, UniProt O43364 129-215, R185T)
Sequence of HOXA2 (Homo sapiens, UniProt O43364 129-215, R185T) (O43364 129-215 R185T): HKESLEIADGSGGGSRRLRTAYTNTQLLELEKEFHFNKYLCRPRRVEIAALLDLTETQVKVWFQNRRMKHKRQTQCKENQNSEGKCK

HOXA4 [18] = target: HOXA4 (Homo sapiens, UniProt Q00056 201-287, R217L)
Sequence of HOXA4 (Homo sapiens, UniProt Q00056 201-287, R217L) (Q00056 201-287 R217L): as the sequence (Q00056 201-287 W262R) above, with R17L, R62W counted along it

HOXA2 [19] = target: HOXA2 (Homo sapiens, UniProt O43364 129-215, R185K)
Sequence of HOXA2 (Homo sapiens, UniProt O43364 129-215, R185K) (O43364 129-215 R185K): as the sequence (O43364 129-215 R185T) above, with T57K counted along it

HOXA4 [20] = target: HOXA4 (Homo sapiens, UniProt Q00056 201-287)
Sequence of HOXA4 (Homo sapiens, UniProt Q00056 201-287) (Q00056 201-287): as the sequence (Q00056 201-287 W262R) above, with R62W counted along it

VAX1 [21] = target: VAX1 (Homo sapiens, UniProt Q5SQQ9 86-172)
Sequence of VAX1 (Homo sapiens, UniProt Q5SQQ9 86-172) (Q5SQQ9 86-172): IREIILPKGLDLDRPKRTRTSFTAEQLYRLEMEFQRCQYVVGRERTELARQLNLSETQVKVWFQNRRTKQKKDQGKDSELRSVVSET

VAX1 [22] = target: VAX1 (Homo sapiens, UniProt Q5SQQ9 86-172, T142I)
Sequence of VAX1 (Homo sapiens, UniProt Q5SQQ9 86-172, T142I) (Q5SQQ9 86-172 T142I): as the sequence (Q5SQQ9 86-172) above, with T57I counted along it

HOXA2 [23] = target: HOXA2 (Homo sapiens, UniProt O43364 129-215, Y150S)
Sequence of HOXA2 (Homo sapiens, UniProt O43364 129-215, Y150S) (O43364 129-215 Y150S): as the sequence (O43364 129-215 R185T) above, with Y22S, T57R counted along it

HOXA4 [24] = target: HOXA4 (Homo sapiens, UniProt Q00056 201-287, W262F)
Sequence of HOXA4 (Homo sapiens, UniProt Q00056 201-287, W262F) (Q00056 201-287 W262F): as the sequence (Q00056 201-287 W262R) above, with R62F counted along it

HOXA2 [25] = target: HOXA2 (Homo sapiens, UniProt O43364 129-215)
Sequence of HOXA2 (Homo sapiens, UniProt O43364 129-215) (O43364 129-215): as the sequence (O43364 129-215 R185T) above, with T57R counted along it

VAX1 [26] = target: VAX1 (Homo sapiens, UniProt Q5SQQ9 86-172, K157R)
Sequence of VAX1 (Homo sapiens, UniProt Q5SQQ9 86-172, K157R) (Q5SQQ9 86-172 K157R): as the sequence (Q5SQQ9 86-172) above, with K72R counted along it

HESX1 [27] = target: HESX1 (Homo sapiens, UniProt Q9UBX0 95-180, R109Q)
Sequence of HESX1 (Homo sapiens, UniProt Q9UBX0 95-180, R109Q) (Q9UBX0 95-180 R109Q): as the sequence (Q9UBX0 95-180 F115L) above, with R15Q, L21F counted along it

Sequence of HESX1 (Homo sapiens, UniProt Q9UBX0 95-180, P111T) (Q9UBX0 95-180 P111T): as the sequence (Q9UBX0 95-180 F115L) above, with P17T, L21F counted along it
Sequence of HESX1 (Homo sapiens, UniProt Q9UBX0 95-180, R165K) (Q9UBX0 95-180 R165K): as the sequence (Q9UBX0 95-180 F115L) above, with L21F, R71K counted along it
Sequence of HESX1 (Homo sapiens, UniProt Q9UBX0 95-180) (Q9UBX0 95-180): as the sequence (Q9UBX0 95-180 F115L) above, with L21F counted along it
Sequence of HOXB4 (Homo sapiens, UniProt P17483 148-234) (P17483 148-234): as the sequence (P17483 148-234 V174I) above, with I27V counted along it

CTCAATTC
binding signal (HESX1 [1]): 7.54 upbm affinity estimate (log intensity, higher = more binding, comparable within an allelic series)
binding signal (HESX1 [2]): 7.59 upbm affinity estimate (log intensity, higher = more binding, comparable within an allelic series)
binding signal (HESX1 [3]): 7.26 upbm affinity estimate (log intensity, higher = more binding, comparable within an allelic series)

GACGCCGC
binding signal (HOXB4 [4]): 7.74 upbm affinity estimate (log intensity, higher = more binding, comparable within an allelic series)
binding signal (CRX [5]): 8.08 upbm affinity estimate (log intensity, higher = more binding, comparable within an allelic series)
binding signal (PAX4 [6]): 9.17 upbm affinity estimate (log intensity, higher = more binding, comparable within an allelic series)
binding signal (PAX4 [7]): 9.29 upbm affinity estimate (log intensity, higher = more binding, comparable within an allelic series)
binding signal (HOXB4 [8]): 7.51 upbm affinity estimate (log intensity, higher = more binding, comparable within an allelic series)
binding signal (NKX2-6): 9.27 upbm affinity estimate (log intensity, higher = more binding, comparable within an allelic series)
binding signal (CRX [9]): 8.14 upbm affinity estimate (log intensity, higher = more binding, comparable within an allelic series)
binding signal (PAX4 [10]): 9.2 upbm affinity estimate (log intensity, higher = more binding, comparable within an allelic series)
binding signal (PAX4 [11]): 9.15 upbm affinity estimate (log intensity, higher = more binding, comparable within an allelic series)
binding signal (PAX4 [12]): 9.2 upbm affinity estimate (log intensity, higher = more binding, comparable within an allelic series)
binding signal (PAX4 [13]): 9.18 upbm affinity estimate (log intensity, higher = more binding, comparable within an allelic series)
binding signal (CRX [14]): 8.18 upbm affinity estimate (log intensity, higher = more binding, comparable within an allelic series)

ATTAGTGC
binding signal (HESX1 [1]): 9.5 upbm affinity estimate (log intensity, higher = more binding, comparable within an allelic series)
binding signal (HESX1 [2]): 9.81 upbm affinity estimate (log intensity, higher = more binding, comparable within an allelic series)
binding signal (HESX1 [3]): 8.71 upbm affinity estimate (log intensity, higher = more binding, comparable within an allelic series)
binding signal (HESX1 [15]): 6.94 upbm affinity estimate (log intensity, higher = more binding, comparable within an allelic series)

AATCATTA
binding signal (HOXB4 [4]): 13.2 upbm affinity estimate (log intensity, higher = more binding, comparable within an allelic series)
binding signal (CRX [5]): 10.5 upbm affinity estimate (log intensity, higher = more binding, comparable within an allelic series)
binding signal (HOXA4 [16]): 10.7 upbm affinity estimate (log intensity, higher = more binding, comparable within an allelic series)
binding signal (HOXA2 [17]): 12.4 upbm affinity estimate (log intensity, higher = more binding, comparable within an allelic series)
binding signal (HOXA4 [18]): 12.3 upbm affinity estimate (log intensity, higher = more binding, comparable within an allelic series)
binding signal (HOXB4 [8]): 13.8 upbm affinity estimate (log intensity, higher = more binding, comparable within an allelic series)
binding signal (CRX [9]): 10.3 upbm affinity estimate (log intensity, higher = more binding, comparable within an allelic series)
binding signal (HOXA2 [19]): 13.2 upbm affinity estimate (log intensity, higher = more binding, comparable within an allelic series)
binding signal (HOXA4 [20]): 13.9 upbm affinity estimate (log intensity, higher = more binding, comparable within an allelic series)
binding signal (VAX1 [21]): 12.7 upbm affinity estimate (log intensity, higher = more binding, comparable within an allelic series)
binding signal (VAX1 [22]): 12.6 upbm affinity estimate (log intensity, higher = more binding, comparable within an allelic series)
binding signal (HOXA2 [23]): 10.8 upbm affinity estimate (log intensity, higher = more binding, comparable within an allelic series)
binding signal (CRX [14]): 9.82 upbm affinity estimate (log intensity, higher = more binding, comparable within an allelic series)
binding signal (HOXA4 [24]): 11.6 upbm affinity estimate (log intensity, higher = more binding, comparable within an allelic series)
binding signal (HOXA2 [25]): 12.1 upbm affinity estimate (log intensity, higher = more binding, comparable within an allelic series)
binding signal (VAX1 [26]): 12.4 upbm affinity estimate (log intensity, higher = more binding, comparable within an allelic series)

ACTTTATA
binding signal (HESX1 [1]): 7.59 upbm affinity estimate (log intensity, higher = more binding, comparable within an allelic series)
binding signal (HESX1 [2]): 7.66 upbm affinity estimate (log intensity, higher = more binding, comparable within an allelic series)
binding signal (HESX1 [27]): 7.19 upbm affinity estimate (log intensity, higher = more binding, comparable within an allelic series)
binding signal (HESX1 [3]): 7.41 upbm affinity estimate (log intensity, higher = more binding, comparable within an allelic series)
binding signal (HESX1 [15]): 7.31 upbm affinity estimate (log intensity, higher = more binding, comparable within an allelic series)
